Compounds with a hit are over-represented: about 3.8% of the library has one in this group of screens.
A549 tox-1 = kills or reduces viability of A549 cells in Nrf2 counter-screen. hit rate 0.16% among 390,000. A549 ARE-Fluc cells, CellTiter-Fluor viability, 18-24 h. Potency, µM (highest dose often 46 µM), most hits filed as inhibitors
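A549 ARE-Fluc cells in 5% FBS OPTI-MEM, 5000 cells/well, rested 2 h then exposed to compounds in concentration-response for 18-24 h at 37 °C. Viability by CellTiter-Fluor fluorescence (Ex 405/Em 525) after 30 min; luciferase luminescence (BugLite, 15 min, RT) read afterwards.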
HepG2 tox = HepG2 cytotoxicity, counter-screen for TGF-b inhibitors | HepG2 CAGA-GFP viability, ATP luminescence, 18 h | Potency, µM (top dose mostly 46.1 µM), most hits filed as cytotoxic | hit rate 0.76% among 410,000 | AID 588856
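HepG2 CAGA-GFP cells (1000/well, DMEM with 1% FBS) received compound, then TGF-beta at 500 pg/mL final, and were incubated 18 hours at 37 degrees C. Viability was read by CellTiter-Glo luminescence. Media-only wells were set as complete cell-killing and DMSO as no toxicity.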
ATXN2 expr inh = reduces ATXN2 reporter expression in HEK-293 cells. Potency, µM (highest dose often 57 µM), usual class: inhibitors. hit rate 0.72% among 360,000. AID 1745845. HEK-293 ATXN2-luciferase reporter, luminescence, 24 h; also: nearly all actives have a fitted effect of over 55% in size
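ATXN2-luciferase reporter cells (luciferase flanked by upstream and downstream ATXN2 gene portions) were treated 24 h at 37 °C with compounds at up to 57 uM. SteadyGlo luminescence gave expression; GF-AFC fluorescence gave viability.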
Nrf2 block = Nrf2 pathway inhibition; A549 ARE-Fluc reporter, luciferase luminescence, 18-24 h; Potency, µM (doses to about 46 µM), most hits filed as inhibitors; hit rate 2.1% among 360,000; also: nearly all actives have a fitted effect of over 60% in size
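In this cell-based qHTS, ARE-driven firefly luciferase in A549 cells reports Nrf2 activity; the luminescent signal after BugLite lysis is the measured value, with a prior CellTiter-Fluor read for cell health.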
ATXN viability = reduces viability in counter-screen for ATXN expression inhibitors; S2 cells (HEK-293 line with an ATXN2-luciferase reporter) viability, CellTiter-Fluor protease fluorescence, 24 h; Potency, µM (highest dose often 56.7 µM), actives largely listed as cytotoxic; AID 651635; hit rate 0.49% among 400,000; also: nearly all actives have a fitted effect of over 40% in size
TGFb inhibitor = inhibitors of TGF-b signaling; AID 588855; hit rate 1.2% among 410,000; HepG2 CAGA-GFP TGF-b/SMAD3 reporter, GFP fluorescence, 18 h; TGF-beta stimulated, 500 pg/mL final; Potency, µM (doses to about 46.1 µM), actives largely listed as inhibitors; also: nearly all actives have a fitted effect of over 65% in size
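Inhibition of TGF-beta-driven CAGA-GFP reporter expression in HEPG2 cells is measured by cellular GFP fluorescence after 18 h stimulation with 500 pg/mL recombinant TGF-beta in 1% FBS medium at 37 degrees C.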
FLuc counter 3 = firefly luciferase inhibition, Nrf2 hit validation. shares compounds with Nrf2 block. purified firefly luciferase, luminescence inhibition. Potency, µM (doses to about 57.5 µM), usual class: inhibitors. hit rate 4% among 1,400. AID 720522; also: nearly all actives have a fitted effect of over 65% in size
Target sequence (P08659 whole entry, looked up): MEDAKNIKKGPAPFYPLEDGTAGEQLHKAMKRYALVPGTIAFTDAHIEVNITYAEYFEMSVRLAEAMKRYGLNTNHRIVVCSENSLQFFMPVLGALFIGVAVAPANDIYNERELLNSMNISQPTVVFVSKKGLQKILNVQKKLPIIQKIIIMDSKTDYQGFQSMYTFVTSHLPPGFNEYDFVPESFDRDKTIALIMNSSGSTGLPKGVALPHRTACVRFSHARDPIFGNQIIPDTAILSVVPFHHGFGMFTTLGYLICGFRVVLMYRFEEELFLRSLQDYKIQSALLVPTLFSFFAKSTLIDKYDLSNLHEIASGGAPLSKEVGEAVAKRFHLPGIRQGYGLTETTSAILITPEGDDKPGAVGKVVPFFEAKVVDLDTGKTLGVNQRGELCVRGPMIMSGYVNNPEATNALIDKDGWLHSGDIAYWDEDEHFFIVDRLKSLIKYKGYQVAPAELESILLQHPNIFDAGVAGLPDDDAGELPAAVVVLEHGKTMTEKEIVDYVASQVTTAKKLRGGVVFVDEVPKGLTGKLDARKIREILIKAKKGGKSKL
A549 tox-2 = counter-screen for Nrf2 inhibitors: cytotoxicity in A549 ARE cells. shares compounds with Nrf2 block. A549 ARE-Fluc cells, cytotoxicity counterscreen. Potency, µM (top dose mostly 46.1 µM), actives largely listed as inhibitors. hit rate 2% among 1,400. AID 720523;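 also: cells exposed to compounds for 18 to 24 hours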
ARE-Fluc inh = Nrf2 inhibition confirmed, A549 ARE-luciferase; AID 720524; Potency, µM (series often up to 46.1 µM), hits mostly inhibitors; A549 ARE-firefly luciferase reporter, luminescence; hit rate 74% among 1,400; shares compounds with Nrf2 block; also: nearly all actives have a fitted effect of over 65% in size
Of the large screens only hits and unclear results are named; the others gave an inactive call (follow-up assays come after a bar, where shown). Calls follow the shape of the dose curve; as a rule, active = well fitted curve in the direction sought with a large enough effect; inconclusive = small, poorly fitted or top-dose-only effect, or another doubt; inactive = no such curve, though single readings can be large; an effect the other way counts as inactive or inconclusive.

Cc1ccc2c(c1)c(/C=C/c1cc[n+](C)cc1)c(C)n2C	A549 tox-1 inconclusive, Nrf2 block 3.7µM (no result: ATXN2 expr inh) | FLuc counter 3 inactive | A549 tox-2 inconclusive | ARE-Fluc inh 6.5µM
O=C(CSc1cn[nH]n1)Nc1ccccc1C(=O)O	none
Cc1ccc(/C=C/C(O)=C2/C(=O)N(C)C3(C)CC2c2ccccc2O3)cc1 (stereo not given)	ATXN2 expr inh inconclusive, Nrf2 block inconclusive, ATXN viability inconclusive
CCN1/C(=C/c2cc[n+](C)cc2)C=Cc2cc(C)ccc21	A549 tox-1 inconclusive, ATXN2 expr inh inconclusive, Nrf2 block 3.7µM, TGFb inhibitor inconclusive (no result: ATXN viability) | FLuc counter 3 inactive | A549 tox-2 10µM | ARE-Fluc inh 1.3µM
O=C(Oc1cccnc1)c1ccc([N+](=O)[O-])cc1Cl	Nrf2 block 1µM | FLuc counter 3 inactive | A549 tox-2 inconclusive
CC(=O)c1cn(CC(=O)Nc2cccc(C)c2C)c2ccccc12	Nrf2 block 5.2µM | FLuc counter 3 inactive | A549 tox-2 inactive | ARE-Fluc inh inconclusive
COc1ccccc1OCCNC(=O)CCC(=O)N1CCOCC1	none
Cc1c(Cl)cccc1-n1nc(C)c2c(C)cc(=O)n(CC(=O)N3CCCc4ccccc43)c21	ATXN2 expr inh inconclusive, Nrf2 block inconclusive, ATXN viability inconclusive
COc1ccc([C@H]2CC(=O)C=C(c3ccnc4ccc(Cl)cc34)C2)cc1	Nrf2 block 7.3µM, ATXN viability inconclusive, TGFb inhibitor inconclusive | FLuc counter 3 inactive | A549 tox-2 inactive | ARE-Fluc inh 8.2µM
O=C(CSc1nc2ccccc2c(=O)n1-c1ccccc1Cl)NCC1CCCO1 (stereo not given)	none (no result: ATXN2 expr inh)
Cc1ccc(CNc2c(C)c(C)nc3nncn23)cc1	Nrf2 block 3.7µM | FLuc counter 3 inactive | A549 tox-2 inactive | ARE-Fluc inh 4.1µM
O=C(Nc1ccc(F)c(F)c1)c1cc(S(=O)(=O)NC2CCCC2)ccc1F	TGFb inhibitor inconclusive (no result: ATXN2 expr inh, Nrf2 block, ATXN viability)
COc1ccc(NC(=O)c2ccc(COc3ccccc3OC)o2)cc1OC	ATXN viability inconclusive
Cn1c(=O)c2[nH]c(CCCCCCCCc3nc4ccccc4[nH]3)nc2n(C)c1=O	Nrf2 block 8.2µM, ATXN viability inconclusive, TGFb inhibitor inconclusive | FLuc counter 3 inactive | A549 tox-2 inactive
Cc1ccc2c(c1)S/C(=C/c1ccc[n+](C)c1)N2CCO	Nrf2 block 2.6µM, ATXN viability inconclusive | FLuc counter 3 inactive | A549 tox-2 inactive | ARE-Fluc inh 6.5µM
O=C(CCn1c(=O)oc2ccccc21)Nc1ccc2c(c1)OCCO2	Nrf2 block inconclusive
COc1cccc(-c2cc(C(=O)Nc3cc(C)n(Cc4ccc(Cl)cc4)n3)no2)c1	A549 tox-1 inconclusive, Nrf2 block inconclusive | FLuc counter 3 inactive | A549 tox-2 inactive | ARE-Fluc inh 7.3µM
CCCCN(CC)S(=O)(=O)c1ccc(C(=O)Nc2nnc(-c3cccs3)o2)cc1	ATXN2 expr inh inconclusive, Nrf2 block 2.3µM, ATXN viability inconclusive | FLuc counter 3 inactive | A549 tox-2 inconclusive | ARE-Fluc inh 7.3µM
CCOC(=O)C1=C(CN2CCC(C(=O)OCC)CC2)NC(=O)NC1c1ccc(Cl)cc1 (stereo not given)	none
Nc1ccc(C(=O)N2CCN(S(=O)(=O)c3ccc4c(c3)OCCO4)CC2)cc1[N+](=O)[O-]	none
CCN1CCCC1CNC(=O)c1cc2c(C)nc3ccccc3c2o1 (stereo not given)	none
O=C(CNC(=O)C(c1ccccc1)c1ccccc1)OCC(=O)c1cccc2ccccc12	none (no result: ATXN2 expr inh, ATXN viability)
COc1ccc(C(=O)NC(=S)NNC(=O)c2cnccn2)cc1	A549 tox-1 inconclusive, ATXN2 expr inh inconclusive, Nrf2 block inconclusive | FLuc counter 3 inconclusive | A549 tox-2 inactive | ARE-Fluc inh 5.8µM
O=C(Nc1ccc(S(=O)(=O)N2CCCCC2)cc1)c1ccncc1	Nrf2 block inconclusive
Cc1ccc(CCNc2ncnc(Cl)c2N)cc1	A549 tox-1 inconclusive, Nrf2 block 3.7µM | FLuc counter 3 inconclusive | A549 tox-2 inactive | ARE-Fluc inh inconclusive
c1csc(CNc2ncnc3sccc23)c1	Nrf2 block 5.8µM | FLuc counter 3 inactive | A549 tox-2 inactive | ARE-Fluc inh 7.3µM
O=C(CNS(=O)(=O)c1ccc([N+](=O)[O-])cc1)N/N=C\c1ccc(O)cc1	none (no result: ATXN2 expr inh)
O=[N+]([O-])c1ccc(N/N=C/c2sc(N3CCOCC3)nc2-c2ccccc2)c(S(=O)(=O)Nc2ccc(Cl)cc2)c1	A549 tox-1 2.6µM, ATXN2 expr inh inconclusive, Nrf2 block 1.5µM, ATXN viability inconclusive, TGFb inhibitor inconclusive | FLuc counter 3 inactive | A549 tox-2 inconclusive | ARE-Fluc inh 3.3µM
Cc1ccc(Nc2c(-c3ccccn3)nc3cccc(C)n23)cc1	A549 tox-1 inconclusive, ATXN2 expr inh 6.3µM, Nrf2 block 6.5µM, ATXN viability inconclusive, TGFb inhibitor inconclusive | FLuc counter 3 inactive | A549 tox-2 inconclusive | ARE-Fluc inh 5.2µM
O=C(OCc1ccc(F)cc1)c1ccc2c(c1)-c1ccccc1C2=O	none
COc1ccccc1CNC(=O)CN(c1ccccc1OC)S(C)(=O)=O	none (no result: ATXN2 expr inh, Nrf2 block, ATXN viability)
COc1ccccc1CCc1nnc(CCC(=O)N(C)Cc2cccc3cnccc23)o1	Nrf2 block inconclusive
CN(C)c1ccc(CNC(=O)C2CCCN(S(=O)(=O)c3ccc4c(c3)CCCC(=O)N4)C2)cc1 (stereo not given)	Nrf2 block 5.8µM, TGFb inhibitor inconclusive (no result: ATXN2 expr inh, ATXN viability) | FLuc counter 3 inactive | A549 tox-2 inactive | ARE-Fluc inh inconclusive
Cc1ccc(NC(=O)c2cc(S(=O)(=O)N3CCCCCC3)ccc2F)cc1F	none (no result: Nrf2 block)
CC(C)(C)c1ccc(-c2noc(CCC(N)=O)n2)cc1	ATXN2 expr inh 0.32µM, Nrf2 block 0.13µM | FLuc counter 3 3µM | A549 tox-2 inactive | ARE-Fluc inh 0.16µM

Screening results (PubChem BioAssay)
